For 1 compound, residual activity results are on record in ChEMBL document CHEMBL2218924, “A broad activity screen in support of a chemogenomic map for kinase signalling research and drug discovery” (Biochem J, 2013).

Test [1] concerns the target T1, Serine/threonine-protein kinase TBK1 (Homo sapiens) (UniProt Q9UHD2).
T1 sequence (whole entry): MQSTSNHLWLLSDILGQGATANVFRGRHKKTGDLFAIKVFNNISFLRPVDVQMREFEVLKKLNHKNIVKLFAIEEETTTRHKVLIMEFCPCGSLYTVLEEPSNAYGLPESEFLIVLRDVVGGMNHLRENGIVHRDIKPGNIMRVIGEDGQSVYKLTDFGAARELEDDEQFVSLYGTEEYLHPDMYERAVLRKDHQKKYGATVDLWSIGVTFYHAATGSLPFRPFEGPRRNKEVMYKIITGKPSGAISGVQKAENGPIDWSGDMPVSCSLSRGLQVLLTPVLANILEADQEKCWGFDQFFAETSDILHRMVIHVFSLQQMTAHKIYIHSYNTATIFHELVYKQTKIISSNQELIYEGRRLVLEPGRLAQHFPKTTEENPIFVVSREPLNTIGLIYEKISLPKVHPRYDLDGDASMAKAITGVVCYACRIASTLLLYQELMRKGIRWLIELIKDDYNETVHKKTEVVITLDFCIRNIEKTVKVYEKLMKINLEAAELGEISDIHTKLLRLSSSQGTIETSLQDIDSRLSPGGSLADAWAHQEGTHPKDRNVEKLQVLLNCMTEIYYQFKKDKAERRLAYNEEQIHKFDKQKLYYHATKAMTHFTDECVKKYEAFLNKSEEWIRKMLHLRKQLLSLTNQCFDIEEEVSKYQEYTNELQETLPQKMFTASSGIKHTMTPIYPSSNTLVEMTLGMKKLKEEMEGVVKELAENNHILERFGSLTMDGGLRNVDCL
Particulars: at 10 µM.

The target in test [2] is T2, TGF-beta receptor type-1 (Homo sapiens) (UniProt P36897).
T2 sequence (whole entry): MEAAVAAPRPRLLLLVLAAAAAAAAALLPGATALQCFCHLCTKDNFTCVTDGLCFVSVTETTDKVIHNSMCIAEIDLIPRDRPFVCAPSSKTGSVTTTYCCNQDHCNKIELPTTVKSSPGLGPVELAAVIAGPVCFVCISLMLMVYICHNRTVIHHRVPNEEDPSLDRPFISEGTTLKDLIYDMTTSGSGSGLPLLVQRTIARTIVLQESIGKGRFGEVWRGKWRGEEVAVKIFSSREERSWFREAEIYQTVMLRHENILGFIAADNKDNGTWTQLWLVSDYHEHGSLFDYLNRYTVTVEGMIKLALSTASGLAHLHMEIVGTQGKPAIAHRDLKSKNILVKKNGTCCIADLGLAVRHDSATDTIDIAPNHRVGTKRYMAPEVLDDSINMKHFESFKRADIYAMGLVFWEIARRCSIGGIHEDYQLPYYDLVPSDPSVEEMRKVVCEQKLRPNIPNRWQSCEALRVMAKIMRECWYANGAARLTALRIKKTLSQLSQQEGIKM
To be noted: at 1 µM.

For test [3], the target named is T2, TGF-beta receptor type-1 (Homo sapiens). Particulars: at 10 µM.
Test [4] deals with Insulin-like growth factor 1 receptor (Homo sapiens) (UniProt P08069). To be noted: at 1 µM.
Insulin-like growth factor 1 receptor (Homo sapiens), sequence (P08069 31-736 limits assumed): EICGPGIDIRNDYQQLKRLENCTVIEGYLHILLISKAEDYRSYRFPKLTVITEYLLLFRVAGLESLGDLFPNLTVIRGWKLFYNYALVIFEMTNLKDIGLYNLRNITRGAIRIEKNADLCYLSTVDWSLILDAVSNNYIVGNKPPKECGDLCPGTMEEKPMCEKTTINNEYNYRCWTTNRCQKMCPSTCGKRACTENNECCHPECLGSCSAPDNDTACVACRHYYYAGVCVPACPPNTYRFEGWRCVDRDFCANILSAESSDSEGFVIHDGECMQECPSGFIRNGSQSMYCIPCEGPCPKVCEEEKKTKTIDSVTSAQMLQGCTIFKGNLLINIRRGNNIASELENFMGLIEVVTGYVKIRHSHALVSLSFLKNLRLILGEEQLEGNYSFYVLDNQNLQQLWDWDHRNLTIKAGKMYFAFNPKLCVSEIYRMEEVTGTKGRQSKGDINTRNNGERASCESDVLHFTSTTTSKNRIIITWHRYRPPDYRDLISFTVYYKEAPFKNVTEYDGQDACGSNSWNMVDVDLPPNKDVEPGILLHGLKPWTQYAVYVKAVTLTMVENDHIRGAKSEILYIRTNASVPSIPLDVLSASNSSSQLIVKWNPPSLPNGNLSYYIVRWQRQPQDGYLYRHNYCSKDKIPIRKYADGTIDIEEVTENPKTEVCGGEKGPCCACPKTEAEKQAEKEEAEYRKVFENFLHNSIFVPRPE
Insulin-like growth factor 1 receptor (Homo sapiens), sequence (P08069 741-1367 limits assumed): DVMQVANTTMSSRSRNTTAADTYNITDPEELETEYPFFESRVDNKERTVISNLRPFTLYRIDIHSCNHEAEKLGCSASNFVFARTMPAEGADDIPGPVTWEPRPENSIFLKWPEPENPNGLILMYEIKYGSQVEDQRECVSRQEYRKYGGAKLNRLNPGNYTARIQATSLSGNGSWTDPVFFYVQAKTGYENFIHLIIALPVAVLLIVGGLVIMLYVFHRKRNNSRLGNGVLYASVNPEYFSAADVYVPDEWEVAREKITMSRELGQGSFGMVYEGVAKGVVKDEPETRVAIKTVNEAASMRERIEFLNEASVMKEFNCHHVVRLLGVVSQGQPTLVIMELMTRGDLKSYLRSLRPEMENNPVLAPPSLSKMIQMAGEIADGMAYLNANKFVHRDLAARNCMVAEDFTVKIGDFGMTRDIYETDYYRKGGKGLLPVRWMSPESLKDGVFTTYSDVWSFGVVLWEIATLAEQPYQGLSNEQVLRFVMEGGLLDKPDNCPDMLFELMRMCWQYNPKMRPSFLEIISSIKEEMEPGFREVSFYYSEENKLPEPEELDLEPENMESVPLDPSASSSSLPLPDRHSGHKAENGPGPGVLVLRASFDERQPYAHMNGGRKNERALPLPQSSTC
For test [5] the target is unchanged. To be noted: at 10 µM.
The target of test [6] is T3, Inhibitor of nuclear factor kappa-B kinase subunit alpha (Homo sapiens) (UniProt O15111).
T3 sequence (whole entry): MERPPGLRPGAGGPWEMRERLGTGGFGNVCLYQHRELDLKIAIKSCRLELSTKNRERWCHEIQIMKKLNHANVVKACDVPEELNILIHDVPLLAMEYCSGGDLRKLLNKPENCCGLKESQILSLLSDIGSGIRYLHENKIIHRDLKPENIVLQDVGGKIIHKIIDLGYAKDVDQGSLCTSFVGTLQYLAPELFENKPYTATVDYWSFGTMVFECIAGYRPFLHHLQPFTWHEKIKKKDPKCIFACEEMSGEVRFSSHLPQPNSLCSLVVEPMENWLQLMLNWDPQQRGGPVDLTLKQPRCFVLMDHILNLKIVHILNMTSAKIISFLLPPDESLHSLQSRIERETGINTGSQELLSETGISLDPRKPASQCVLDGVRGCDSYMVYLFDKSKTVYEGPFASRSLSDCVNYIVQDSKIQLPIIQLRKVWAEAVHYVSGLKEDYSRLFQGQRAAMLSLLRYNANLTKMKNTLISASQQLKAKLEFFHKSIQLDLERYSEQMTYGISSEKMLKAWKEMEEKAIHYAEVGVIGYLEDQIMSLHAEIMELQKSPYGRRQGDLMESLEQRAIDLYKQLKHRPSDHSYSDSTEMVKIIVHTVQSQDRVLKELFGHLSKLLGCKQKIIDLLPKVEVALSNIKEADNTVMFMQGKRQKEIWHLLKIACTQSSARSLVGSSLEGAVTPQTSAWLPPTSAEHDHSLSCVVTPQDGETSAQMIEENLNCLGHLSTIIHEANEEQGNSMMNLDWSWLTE
To be noted: at 1 µM.

Test [7] concerns the target T3, Inhibitor of nuclear factor kappa-B kinase subunit alpha (Homo sapiens). To be noted: at 10 µM.
Test [8] concerns the target T4, Inhibitor of nuclear factor kappa-B kinase subunit beta (Homo sapiens) (UniProt O14920).
T4 sequence (whole entry): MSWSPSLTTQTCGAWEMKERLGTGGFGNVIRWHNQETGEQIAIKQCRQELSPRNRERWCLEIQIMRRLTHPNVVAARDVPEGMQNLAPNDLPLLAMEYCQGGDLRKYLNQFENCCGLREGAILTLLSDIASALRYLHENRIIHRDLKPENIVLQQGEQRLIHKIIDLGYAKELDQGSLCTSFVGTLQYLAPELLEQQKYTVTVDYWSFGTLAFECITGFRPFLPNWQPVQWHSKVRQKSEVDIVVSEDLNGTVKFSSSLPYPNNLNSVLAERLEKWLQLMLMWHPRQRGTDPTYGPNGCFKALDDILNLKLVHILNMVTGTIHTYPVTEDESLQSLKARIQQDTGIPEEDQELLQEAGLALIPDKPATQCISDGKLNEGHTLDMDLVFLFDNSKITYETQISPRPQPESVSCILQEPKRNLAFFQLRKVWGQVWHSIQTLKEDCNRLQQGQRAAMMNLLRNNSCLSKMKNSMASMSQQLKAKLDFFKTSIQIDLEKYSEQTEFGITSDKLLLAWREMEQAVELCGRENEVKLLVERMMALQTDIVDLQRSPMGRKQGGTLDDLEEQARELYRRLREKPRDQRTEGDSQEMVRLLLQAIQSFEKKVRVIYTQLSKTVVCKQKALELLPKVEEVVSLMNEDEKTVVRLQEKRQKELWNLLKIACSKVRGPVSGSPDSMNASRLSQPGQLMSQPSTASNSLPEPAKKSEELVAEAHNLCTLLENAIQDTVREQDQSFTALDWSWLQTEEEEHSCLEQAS
To be noted: at 1 µM.

Test [9] deals with T4, Inhibitor of nuclear factor kappa-B kinase subunit beta (Homo sapiens). To be noted: at 10 µM.
In test [10] the target is Insulin receptor (Homo sapiens) (UniProt P06213). To be noted: at 1 µM.
Insulin receptor (Homo sapiens), sequence (P06213 28-758 limits assumed): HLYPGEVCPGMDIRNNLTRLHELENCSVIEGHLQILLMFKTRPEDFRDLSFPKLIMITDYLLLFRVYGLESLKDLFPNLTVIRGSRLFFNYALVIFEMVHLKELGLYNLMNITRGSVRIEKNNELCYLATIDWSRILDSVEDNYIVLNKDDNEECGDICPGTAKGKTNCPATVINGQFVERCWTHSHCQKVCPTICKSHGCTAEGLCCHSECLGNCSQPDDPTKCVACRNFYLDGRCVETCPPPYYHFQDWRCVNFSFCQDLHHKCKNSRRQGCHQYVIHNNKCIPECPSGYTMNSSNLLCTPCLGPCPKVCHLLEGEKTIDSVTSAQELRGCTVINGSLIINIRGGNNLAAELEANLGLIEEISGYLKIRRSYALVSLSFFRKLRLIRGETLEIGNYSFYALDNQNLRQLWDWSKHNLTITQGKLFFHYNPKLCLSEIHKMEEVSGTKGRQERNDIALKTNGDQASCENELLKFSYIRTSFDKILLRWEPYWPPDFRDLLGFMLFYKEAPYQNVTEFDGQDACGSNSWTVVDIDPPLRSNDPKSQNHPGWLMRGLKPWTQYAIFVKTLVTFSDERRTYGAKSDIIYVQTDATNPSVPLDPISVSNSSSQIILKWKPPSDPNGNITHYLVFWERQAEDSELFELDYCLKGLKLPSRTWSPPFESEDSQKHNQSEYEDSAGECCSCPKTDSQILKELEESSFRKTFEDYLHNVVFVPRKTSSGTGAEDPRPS
Insulin receptor (Homo sapiens), sequence (P06213 763-1382 limits assumed): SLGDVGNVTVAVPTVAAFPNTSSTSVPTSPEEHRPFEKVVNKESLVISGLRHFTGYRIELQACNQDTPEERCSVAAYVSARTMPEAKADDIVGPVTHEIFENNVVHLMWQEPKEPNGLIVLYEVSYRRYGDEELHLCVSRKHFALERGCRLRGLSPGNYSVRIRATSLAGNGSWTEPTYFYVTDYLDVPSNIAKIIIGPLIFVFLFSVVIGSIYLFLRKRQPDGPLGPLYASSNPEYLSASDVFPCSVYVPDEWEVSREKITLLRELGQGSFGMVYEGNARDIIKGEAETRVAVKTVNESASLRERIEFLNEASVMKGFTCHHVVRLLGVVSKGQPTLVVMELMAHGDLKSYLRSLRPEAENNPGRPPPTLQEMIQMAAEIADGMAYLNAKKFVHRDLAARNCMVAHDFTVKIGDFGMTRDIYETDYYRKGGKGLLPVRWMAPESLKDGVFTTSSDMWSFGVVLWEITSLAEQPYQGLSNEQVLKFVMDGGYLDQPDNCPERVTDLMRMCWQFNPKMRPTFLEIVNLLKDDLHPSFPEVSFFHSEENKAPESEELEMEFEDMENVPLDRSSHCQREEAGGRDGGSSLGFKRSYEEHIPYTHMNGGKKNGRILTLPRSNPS

`CNc1cc2c(Nc3cccc(Br)c3)ncnc2cn1`: the residual activity in test [1] worked out at 64%; in test [2], 87%; in test [3] it was 94%; in test [4], 96%; in test [5] it was 94%; in test [6], 108%. Besides, the residual activity was determined as 101% in test [7], 92% in [8], 76% in [9] and 91% in test [10].
